# Test results taken from PubChem BioAssay (NCI).
# About 83,000 compounds went through this panel and 20% of them were active in at least one assay; those are over-represented in the sample as a whole.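 96-well plates, one dose, 48 hours. Percent growth reported; active if below 10.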 A number with no mark means an inactive call. Activity calls are given as the source filed them.
# Legend:
# Assay in all cases: NCI-60 one-dose screen, 48 h (100 = growth as untreated, 0 = no growth, -100 = all killed)
# [1] = system: NCI-H226 lung; settings: 10 µM
# [2] = system: NCI-H322M lung; settings: 10 µM
# [3] = system: HOP-62 NSCLC; settings: 10 µM
# [4] = system: NCI-H460 lung; settings: 10 µM
# [5] = system: NCI-H522 lung; settings: 10 µM
# [6] = system: A549/ATCC NSCLC; settings: 10 µM
# [7] = system: DU-145 prostate; settings: 10 µM
# [8] = system: K-562 leukemia; settings: 10 µM
# [9] = system: SF-539 CNS; settings: 10 µM
# [10] = system: M14 melanoma; settings: 10 µM
# [11] = system: HCT-15 colon; settings: 10 µM
# [12] = system: HT29 colon; settings: 10 µM
# [13] = system: SNB-19 CNS; settings: 10 µM
# [14] = system: U251 CNS; settings: 10 µM
# [15] = system: PC-3 prostate; settings: 10 µM
# [16] = system: LOX IMVI melanoma; settings: 10 µM
# [17] = system: MOLT-4 leukemia; settings: 10 µM
# [18] = system: SR leukemia; settings: 10 µM
# [19] = system: RPMI-8226 leukemia; settings: 10 µM
# [20] = system: MDA-MB-468 breast; settings: 10 µM unless noted
Compound,growth [1],growth [2] [%],growth [3],growth [4],growth [5],growth [6] [%],growth [7] [%],growth [8],growth [9],growth [10],growth [11],growth [12],growth [13] [%],growth [14],growth [15],growth [16],growth [17],growth [18],growth [19],growth [20]
O=C(Nc1ccc(OCC(=O)c2ccc(Cl)cc2)cc1)Nc1ccc(Cl)c(C(F)(F)F)c1,38%,49.1,47.6%,27.6%,-12.4% (active),24.3,66.2,65.3%,47.3%,33.9%,23.6%,33.6%,21.3,35.6%,7.67% (active),-37.8% (active),45.3%,39.5%,12.2%,–
CC(=O)Nc1ccc(/C=C2\SC(=S)N(/C=C(\C(C)=O)C(N)=O)C2=O)cc1,–,–,–,–,–,–,–,–,–,–,–,–,–,–,–,–,–,–,–,108%
Cc1nc(-c2cc3ccccc3oc2=O)ccc1C(=O)/C=C/c1ccc(Cl)c(Cl)c1,–,–,–,–,–,–,–,–,–,–,–,–,–,–,–,–,–,–,–,110%
COc1cc(NCCN(CC(C)C)CC(C)C)c2ncc(C)cc2c1,–,–,–,–,–,–,–,–,–,–,–,–,–,–,–,–,–,–,–,11.7%
COc1ccc(C2c3sc4ccc(C)cc4c3Oc3nc(N)nc(N)c32)cc1 (centres undefined),78.5%,89.3,79.4%,88.8%,57.2%,92.2,102,50.9%,69.6%,74.8%,59.9%,99.1%,84.5,83.1%,79.8%,80.8%,89.9%,51.2%,83.6%,79.8%
CC1(C)CC(=O)C2=C(C1)N(Cc1ccc(C(=O)O)cc1)C1=C(C(=O)CC(C)(C)C1)C2c1ccc(Cl)cc1,108%,93.7,101%,104%,84.9%,99.3,113,103%,110%,101%,98.4%,112%,112,105%,109%,61.7%,92.9%,99.6%,113%,103%
COc1ccc(C(=O)COc2ccc(NC(=O)Nc3ccccc3)cc2)cc1,87.6%,88.5,101%,76.6%,58.2%,80.9,105,94.6%,97%,93.6%,80.3%,103%,93.3,86.5%,83.1%,58.9%,73.9%,80.6%,93.3%,80.9%
COc1cccc(C(=O)CSc2nc(-c3ccc(OCc4ccccc4)c(OC)c3)c(C#N)c(=O)[nH]2)c1,86.6%,88.3,92.2%,106%,78.9%,98.5,107,90.6%,94.2%,99.5%,92.8%,116%,70.7,79.2%,103%,85.7%,102%,93.9%,102%,88.4%
Cc1ccc2sc3c(c2c1)Oc1nc[nH]c(=O)c1C3c1cccc(F)c1 (centres undefined),80.6%,96.7,98.6%,102%,82.8%,98.7,105,81.7%,99.6%,99.4%,92.6%,103%,92.6,97.1%,85.7%,107%,97%,96.3%,88.7%,78%
O=C(Nc1ccc(OCc2ccc(F)cc2)cc1)Nc1ccc(Cl)c(C(F)(F)F)c1,15%,21.9,11.4%,6.77% (active),-20.8% (active),16.4,31.6,9.32% (active),8.73% (active),9.01% (active),7.42% (active),11.9%,18.3,10.3%,-1.21% (active),-47.4% (active),6.64% (active),-7.46% (active),-1.27% (active),-8.31% (active)
O=C(CC(=O)Nc1ccc(Oc2ncnc3scc(Nc4n[nH]c(=S)s4)c23)cc1)Nc1ccc(Cl)cc1,67.8%,94.5,89.1%,85.5%,55.2%,83,97,71.3%,91.6%,108%,66.9%,106%,87.7,90.4%,74%,69%,60.2%,62.2%,86.8%,-18.5% (active)
CC(C)(C)c1cc(/C=C2\S/C(=N/c3ncn[nH]3)NC2=O)cc(C(C)(C)C)c1O,5.38% (active),17,21.3%,3.73% (active),-23.9% (active),15.4,32.3,16.7%,18%,17.9%,11.5%,10.7%,23.7,2.45% (active),12.2%,-7.75% (active),13.8%,6.04% (active),8.38% (active),9.25% (active)
O=C(CC(=O)Nc1ccc(Oc2ncnc3scc(Nc4n[nH]c(=S)s4)c23)cc1)Nc1ccc(Br)cc1,94.4%,106,99.8%,107%,89.6%,101,107,76.4%,104%,98.1%,100%,112%,99.9,103%,99.9%,66.2%,85.3%,87%,110%,120%
O=C(CSc1nc2ccccc2c(=O)n1-c1ccc(Cl)cc1)Nc1ccc(-c2nc3ccc([N+](=O)[O-])cc3[nH]2)cc1,0.985% (active),72.4,0.0608% (active),21.1%,32.7%,50.2,44.2,28.9%,28.6%,32.4%,56.3%,36.4%,48.7,20.6%,-14.9% (active),-30% (active),39.5%,38.2%,53%,-35.6% (active)
Cc1cc(N=C2NC(=O)S/C2=C\c2ccc(F)cc2)n[nH]1,17.1%,32.3,26.7%,5.74% (active),-8.95% (active),18.9,30,15.4%,4.62% (active),-30.7% (active),13.9%,6.68% (active),27.4,5.06% (active),6.14% (active),-59.8% (active),10.5%,8.59% (active),-14.7% (active),-5.57% (active)
O=C1CC(=O)N(c2ccccc2)O1,–,–,–,–,–,–,–,–,–,–,–,–,–,–,–,–,–,–,–,105%
Cn1cc(-c2nc(N)nnc2-c2c[nH]c3ccccc23)c2cc(Br)cnc21,0.98% (active),37.2,28.5%,4.09% (active),-36.5% (active),16.4,20.6,9.47% (active),8.25% (active),8.68% (active),10.2%,-27.2% (active),44.9,8.89% (active),13.3%,15.6%,13.8%,8.01% (active),13%,-9.99% (active)
O=C1NC(=S)S/C1=C\c1cn(-c2ccccc2)nc1-c1ccc([N+](=O)[O-])cc1,13.2%,30.5,19.4%,9.76% (active),-4.14% (active),15.2,36.9,16.5%,21%,20.5%,10.4%,15.1%,18.7,9.35% (active),11.2%,29.1%,17%,24.5%,2.45% (active),-8.61% (active)
C=C1C(=O)O[C@H]2[C@H]1CC/C(COC(=O)c1cc(OC)c(OC)c(OC)c1)=C\CC[C@@]1(C)O[C@@H]21,–,–,–,–,–,–,–,–,–,–,–,–,–,–,–,–,–,–,–,-33.2% (active)
O=C(Nc1ccc(Oc2ncnc3scc(Nc4n[nH]c(=S)s4)c23)cc1)C1(C(=O)Nc2cccc(C(F)(F)F)c2)CC1,72.2%,101,92.8%,81.9%,94.1%,92.5,106,102%,96.1%,103%,95.4%,112%,99.6,110%,103%,30.4%,106%,85%,110%,-10.1% (active)
